Measurements reported in the supplement of paper PMC10849652.
About 7,900 targets were measured; listed, in parts, are those with a hit and a random draw of the rest. About 0.6% of all pairs of compound and target were hits. A number with no mark means an inactive call.

Tests used:
Test in all cases: log2 fold change, soluble protein after heating vs DMSO (PISA); higher = thermal stabilisation; K562 cells, 10 uM, 30 min; active = over 0.2 and 3.5 SD of the protein, either way, in both replicates (recomputed)
[1] = compound: CC[C@@H]1C(=O)N(C)c2cnc(Nc3ccc(C(=O)NC4CCN(C)CC4)cc3OC)nc2N1C1CCCC1
In short: (§1)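 Thermal stability values are relative to control samples and come from duplicates. They are expressed as log2 fold changes. For measurement, K562 cells (2×10^6 cells/mL) received 10 μM compound for 30 min, and aliquots were heated for 3 min over 48°C-58°C, pooled, and extracted at 4°C in PBS with 0.5% NP-40. Soluble protein, the supernatant after 21,000xg for 90 min, was quantified by TMTpro 16plex LC-MS/MS with equalised channel sums.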

volasertib = compound: CC[C@@H]1C(=O)N(C)c2cnc(Nc3ccc(C(=O)N[C@H]4CC[C@H](N5CCN(CC6CC6)CC5)CC4)cc3OC)nc2N1C(C)C [volasertib]
In short: as §1

[2] = compound: CC[C@H](C)N1C=C(C2=C(C=C(C=C21)C3=CN=C(C=C3)N4CCNCC4)C(=O)NCC5=C(C=C(NC5=O)C)C)C
In short: as §1

epoxomicin = compound: CC[C@H](C)[C@@H](C(=O)N[C@@H]([C@@H](C)O)C(=O)N[C@@H](CC(C)C)C(=O)[C@]1(CO1)C)NC(=O)[C@H]([C@@H](C)CC)N(C)C(=O)C [epoxomicin]
In short: as §1

[3] = compound: CCn1c(C(=O)N(C2CC2)C2CC2)cc2c3c(ncn3C)c(Nc3cc(C)n(C)n3)nc21
In short: as §1

[4] = compound: CCn1cc(-c2ccnc3[nH]c(-c4cccc(CN(C)C)c4)cc23)c(-c2ccc(NC(=O)N(C)C)cc2)n1
In short: as §1

[5] = compound: CN(C)CC(=O)Nc1ccc2[nH]c(=O)c3ccccc3c2c1
In short: as §1

rosiglitazone = compound: CN(CCOC1=CC=C(C=C1)C[C@H]2C(=O)NC(=O)S2)C3=CC=CC=N3 (racemic) [rosiglitazone]
In short: as §1

[6] = compound: CN1C2=C(C3=C1C(=O)N(N=C3)CC4=CC(=CC=C4)N)SC(=C2)S(=O)C
In short: as §1

[7] = compound: CN1CCC(CNc2ccc3ncc(-c4cccc(OC(F)(F)F)c4)n3n2)CC1
In short: as §1

UniProt Q8WWC4, sequence (Q8WWC4 whole entry, looked up): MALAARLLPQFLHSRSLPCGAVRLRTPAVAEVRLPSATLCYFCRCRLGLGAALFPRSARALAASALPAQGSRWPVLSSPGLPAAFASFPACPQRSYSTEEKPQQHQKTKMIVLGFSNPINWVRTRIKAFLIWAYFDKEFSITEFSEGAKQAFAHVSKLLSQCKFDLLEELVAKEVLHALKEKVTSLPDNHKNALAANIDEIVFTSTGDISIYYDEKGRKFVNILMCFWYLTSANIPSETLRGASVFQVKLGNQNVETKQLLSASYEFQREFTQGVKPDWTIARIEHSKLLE
UniProt Q99661, sequence (Q99661 whole entry, looked up): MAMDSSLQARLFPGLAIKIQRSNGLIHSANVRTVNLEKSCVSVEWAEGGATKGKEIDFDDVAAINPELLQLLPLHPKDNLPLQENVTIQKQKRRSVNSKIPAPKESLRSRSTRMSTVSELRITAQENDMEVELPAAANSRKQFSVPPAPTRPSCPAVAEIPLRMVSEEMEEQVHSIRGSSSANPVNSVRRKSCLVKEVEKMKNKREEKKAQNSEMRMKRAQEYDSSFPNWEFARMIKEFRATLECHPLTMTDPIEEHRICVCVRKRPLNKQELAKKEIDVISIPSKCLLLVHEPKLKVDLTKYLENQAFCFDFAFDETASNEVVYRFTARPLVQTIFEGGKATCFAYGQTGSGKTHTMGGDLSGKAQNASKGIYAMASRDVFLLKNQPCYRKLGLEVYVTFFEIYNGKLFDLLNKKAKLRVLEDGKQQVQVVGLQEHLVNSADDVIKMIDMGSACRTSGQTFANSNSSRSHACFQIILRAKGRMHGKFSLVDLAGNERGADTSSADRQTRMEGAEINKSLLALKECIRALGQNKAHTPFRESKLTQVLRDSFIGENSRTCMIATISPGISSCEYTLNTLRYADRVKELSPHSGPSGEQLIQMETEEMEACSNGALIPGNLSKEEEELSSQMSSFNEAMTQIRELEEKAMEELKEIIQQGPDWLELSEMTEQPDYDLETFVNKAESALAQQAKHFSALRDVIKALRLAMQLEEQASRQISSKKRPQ
UniProt A8MWY0, sequence (A8MWY0 whole entry, looked up): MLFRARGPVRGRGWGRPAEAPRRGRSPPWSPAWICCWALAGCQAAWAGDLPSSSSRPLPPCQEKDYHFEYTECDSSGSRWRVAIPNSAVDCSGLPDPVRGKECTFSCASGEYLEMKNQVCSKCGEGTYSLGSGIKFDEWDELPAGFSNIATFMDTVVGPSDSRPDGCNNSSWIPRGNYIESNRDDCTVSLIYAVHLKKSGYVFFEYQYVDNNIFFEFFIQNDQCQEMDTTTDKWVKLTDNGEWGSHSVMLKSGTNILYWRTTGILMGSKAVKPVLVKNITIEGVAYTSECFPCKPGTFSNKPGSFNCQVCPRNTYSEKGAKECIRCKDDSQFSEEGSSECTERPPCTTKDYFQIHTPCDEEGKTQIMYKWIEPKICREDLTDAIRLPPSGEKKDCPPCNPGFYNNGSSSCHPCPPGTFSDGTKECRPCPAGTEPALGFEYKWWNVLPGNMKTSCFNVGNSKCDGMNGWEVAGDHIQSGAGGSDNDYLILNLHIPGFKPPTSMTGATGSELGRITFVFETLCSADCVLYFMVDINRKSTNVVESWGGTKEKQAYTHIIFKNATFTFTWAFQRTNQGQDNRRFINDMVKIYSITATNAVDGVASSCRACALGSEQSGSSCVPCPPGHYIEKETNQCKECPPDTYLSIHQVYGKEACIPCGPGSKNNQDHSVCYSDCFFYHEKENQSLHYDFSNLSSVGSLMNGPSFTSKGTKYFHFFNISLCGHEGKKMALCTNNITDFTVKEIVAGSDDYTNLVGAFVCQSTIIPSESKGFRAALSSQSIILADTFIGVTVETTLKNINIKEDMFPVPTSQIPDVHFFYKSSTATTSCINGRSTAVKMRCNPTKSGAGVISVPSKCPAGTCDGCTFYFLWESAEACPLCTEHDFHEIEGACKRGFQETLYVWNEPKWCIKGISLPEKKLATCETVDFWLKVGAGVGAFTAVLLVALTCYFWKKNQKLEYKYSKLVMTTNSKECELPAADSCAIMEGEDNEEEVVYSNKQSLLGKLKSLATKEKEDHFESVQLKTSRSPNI
UniProt Q9BPX6, sequence (Q9BPX6 whole entry, looked up): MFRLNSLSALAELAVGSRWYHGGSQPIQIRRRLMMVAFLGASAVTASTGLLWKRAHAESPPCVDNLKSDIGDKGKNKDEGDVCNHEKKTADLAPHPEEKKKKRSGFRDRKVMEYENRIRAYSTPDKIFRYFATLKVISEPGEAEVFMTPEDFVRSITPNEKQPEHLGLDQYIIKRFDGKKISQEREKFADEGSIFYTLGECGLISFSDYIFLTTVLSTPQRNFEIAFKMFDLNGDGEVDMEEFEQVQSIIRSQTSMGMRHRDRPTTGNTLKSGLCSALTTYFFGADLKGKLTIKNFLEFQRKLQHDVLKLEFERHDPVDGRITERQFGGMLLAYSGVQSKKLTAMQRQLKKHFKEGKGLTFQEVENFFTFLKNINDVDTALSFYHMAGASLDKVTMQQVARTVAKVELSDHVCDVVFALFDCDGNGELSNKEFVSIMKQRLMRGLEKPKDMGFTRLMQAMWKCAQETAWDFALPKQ
UniProt O94829, sequence (O94829 whole entry, looked up): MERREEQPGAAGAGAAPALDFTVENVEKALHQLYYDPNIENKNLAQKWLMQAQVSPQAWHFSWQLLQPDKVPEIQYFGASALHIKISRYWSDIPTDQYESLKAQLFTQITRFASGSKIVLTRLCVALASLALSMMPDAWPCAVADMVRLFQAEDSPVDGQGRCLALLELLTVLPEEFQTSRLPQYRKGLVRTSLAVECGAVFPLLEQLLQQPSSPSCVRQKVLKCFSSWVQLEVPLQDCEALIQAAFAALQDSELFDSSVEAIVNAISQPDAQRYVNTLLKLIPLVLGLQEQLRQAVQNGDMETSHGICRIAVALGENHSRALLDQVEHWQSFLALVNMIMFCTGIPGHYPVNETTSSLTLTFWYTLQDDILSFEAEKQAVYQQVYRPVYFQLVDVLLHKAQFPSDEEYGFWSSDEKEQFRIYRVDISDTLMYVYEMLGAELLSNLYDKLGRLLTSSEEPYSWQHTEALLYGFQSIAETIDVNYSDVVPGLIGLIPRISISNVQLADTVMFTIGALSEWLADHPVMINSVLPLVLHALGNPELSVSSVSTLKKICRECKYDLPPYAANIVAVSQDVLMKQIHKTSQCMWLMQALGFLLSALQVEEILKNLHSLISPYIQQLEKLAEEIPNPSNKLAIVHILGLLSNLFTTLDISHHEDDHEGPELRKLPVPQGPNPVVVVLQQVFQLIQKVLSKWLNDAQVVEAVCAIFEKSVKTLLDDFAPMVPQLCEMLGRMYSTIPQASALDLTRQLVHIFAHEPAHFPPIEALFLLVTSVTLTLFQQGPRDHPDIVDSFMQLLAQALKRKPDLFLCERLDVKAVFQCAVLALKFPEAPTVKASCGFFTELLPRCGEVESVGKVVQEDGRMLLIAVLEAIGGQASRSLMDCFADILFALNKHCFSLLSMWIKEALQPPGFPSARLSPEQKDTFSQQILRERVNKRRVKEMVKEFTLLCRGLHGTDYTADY
UniProt Q08334, sequence (Q08334 whole entry, looked up): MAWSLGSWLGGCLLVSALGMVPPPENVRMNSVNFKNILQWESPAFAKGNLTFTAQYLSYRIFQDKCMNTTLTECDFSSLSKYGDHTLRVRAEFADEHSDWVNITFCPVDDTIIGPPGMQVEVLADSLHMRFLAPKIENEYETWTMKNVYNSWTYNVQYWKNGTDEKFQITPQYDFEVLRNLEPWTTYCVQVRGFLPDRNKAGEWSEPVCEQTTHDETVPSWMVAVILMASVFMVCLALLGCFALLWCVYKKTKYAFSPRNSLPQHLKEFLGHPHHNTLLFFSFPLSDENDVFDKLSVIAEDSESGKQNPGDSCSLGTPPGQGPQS
UniProt P13473, sequence (P13473 whole entry, looked up): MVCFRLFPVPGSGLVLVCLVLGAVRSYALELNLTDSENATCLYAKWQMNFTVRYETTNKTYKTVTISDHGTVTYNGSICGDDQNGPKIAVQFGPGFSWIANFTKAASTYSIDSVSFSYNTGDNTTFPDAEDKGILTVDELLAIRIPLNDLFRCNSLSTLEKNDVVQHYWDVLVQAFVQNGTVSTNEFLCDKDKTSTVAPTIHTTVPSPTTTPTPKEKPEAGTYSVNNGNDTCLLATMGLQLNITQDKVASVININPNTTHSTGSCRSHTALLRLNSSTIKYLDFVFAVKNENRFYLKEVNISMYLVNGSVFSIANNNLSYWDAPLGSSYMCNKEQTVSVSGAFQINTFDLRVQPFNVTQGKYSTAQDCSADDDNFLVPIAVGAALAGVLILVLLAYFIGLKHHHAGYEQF
UniProt P22692, sequence (P22692 whole entry, looked up): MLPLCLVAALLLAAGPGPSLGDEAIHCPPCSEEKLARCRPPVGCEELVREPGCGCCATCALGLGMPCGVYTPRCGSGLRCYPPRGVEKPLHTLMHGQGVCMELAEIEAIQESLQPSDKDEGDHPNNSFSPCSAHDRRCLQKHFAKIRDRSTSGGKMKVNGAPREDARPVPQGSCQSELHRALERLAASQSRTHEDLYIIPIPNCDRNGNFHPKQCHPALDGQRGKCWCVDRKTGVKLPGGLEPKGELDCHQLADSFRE
UniProt P49137, sequence (P49137 whole entry, looked up): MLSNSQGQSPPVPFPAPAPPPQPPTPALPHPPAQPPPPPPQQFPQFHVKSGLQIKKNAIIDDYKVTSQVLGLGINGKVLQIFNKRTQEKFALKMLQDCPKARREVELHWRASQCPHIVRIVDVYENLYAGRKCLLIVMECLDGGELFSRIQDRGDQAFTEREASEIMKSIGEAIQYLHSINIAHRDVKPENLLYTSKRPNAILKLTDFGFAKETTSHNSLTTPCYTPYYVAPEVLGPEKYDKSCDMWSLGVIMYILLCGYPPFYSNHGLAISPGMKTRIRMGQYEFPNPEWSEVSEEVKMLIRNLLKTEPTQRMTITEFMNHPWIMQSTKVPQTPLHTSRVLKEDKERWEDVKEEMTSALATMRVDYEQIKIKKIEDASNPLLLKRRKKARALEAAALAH
UniProt Q9BRT3, sequence (Q9BRT3 whole entry, looked up): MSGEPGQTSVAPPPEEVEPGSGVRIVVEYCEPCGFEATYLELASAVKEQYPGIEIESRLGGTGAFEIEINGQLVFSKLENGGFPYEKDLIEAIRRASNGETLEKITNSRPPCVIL

Target | log2 fold change [1] | log2 fold change (volasertib) | log2 fold change [2] | log2 fold change (epoxomicin) | log2 fold change [3] | log2 fold change [4] | log2 fold change [5] | log2 fold change (rosiglitazone) | log2 fold change [6] | log2 fold change [7]
MICU1 isoform 3 (UniProt Q9BPX6) | -0.113 | -0.281 | 0.031 | 0.026 | -0.009 | 0.008 | 0.006 | -0.01 | 0.077 | -0.369 (active)
MICU2 (UniProt Q8IYU8) | -0.135 | -0.118 | 0 | 0.067 | 0.005 | -0.046 | 0.007 | -0.017 | 0.097 | -0.309 (active)
MAIP1 (UniProt Q8WWC4) | -0.086 | -0.098 | -0.023 | -0.068 | 0.034 | -0.015 | 0.026 | -0.001 | -0.052 | -0.396 (active)
MFF (UniProt Q9GZY8) | -0.007 | 0 | -0.046 | 0.037 | 0 | 0.043 | -0.031 | 0.035 | 0.031 | -0.386 (active)
IGFBP4 (UniProt P22692) | -0.22 | -0.07 | -0.092 | -0.187 | -0.045 | 0.173 | -0.049 | 0.13 | 0.023 | -0.033
LARP7 isoform 3 (UniProt Q4G0J3) | -0.047 | -0.155 | 0.051 | -0.081 | 0.034 | -0.032 | 0.064 | 0.003 | 0.014 | -0.075
IL10RB (UniProt Q08334) | 0.045 | -0.086 | 0.05 | 0.056 | -0.089 | -0.247 | -0.018 | 0.087 | 0.007 | 0.084
MAST4 (UniProt O15021) | -0.059 | -0.22 | 0.073 | 0.048 | 0.056 | -0.102 | -0.009 | 0.067 | -0.115 | -0.384
KLC2 (UniProt Q9H0B6) | -0.03 | -0.059 | 0.038 | 0.015 | -0.046 | 0.02 | -0.003 | 0.057 | -0.013 | -0.131
LMBRD2 (UniProt Q68DH5) | -0.063 | -0.042 | -0.012 | 0.081 | -0.007 | -0.018 | 0.002 | -0.023 | -0.008 | -0.362 (active)
LIMA1 isoform 4 (UniProt Q9UHB6) | -0.006 | -0.115 | -0.021 | 0.003 | -0.015 | 0 | -0.053 | -0.01 | -0.006 | 0.086
MIEN1 (UniProt Q9BRT3) | 0.055 | -0.047 | -0.02 | 0.008 | 0.045 | 0.029 | 0.181 | -0.007 | 0.008 | 0.284 (active)
KIAA1324L (UniProt A8MWY0) | -0.312 (active) | -0.293 (active) | -0.012 | 0.015 | 0.011 | -0.019 | 0.091 | 0.111 | -0.112 | -0.14
LAMP2 isoform 2 (UniProt P13473) | -0.137 | -0.081 | -0.078 | -0.016 | 0.028 | -0.01 | 0.012 | -0.035 | -0.112 | -0.485 (active)
IPO11 isoform 2 (UniProt Q9UI26) | -0.104 | -0.3 (active) | -0.004 | 0.066 | -0.01 | -0.068 | 0.028 | -0.002 | -0.082 | -0.016
IPO13 (UniProt O94829) | -0.367 (active) | -0.291 (active) | -0.081 | 0.048 | 0.015 | -0.084 | -0.013 | 0.072 | 0.048 | -0.333 (active)
KPNA1 (UniProt P52294) | -0.039 | -0.312 (active) | 0.115 | -0.051 | 0.022 | 0.004 | 0.055 | 0.055 | 0.104 | -0.082
INTS7 (UniProt Q9NVH2) | 0.035 | -0.313 | 0.1 | -0.029 | -0.119 | -0.1 | 0.038 | 0.033 | 0.069 | 0.3
IPO9 (UniProt Q96P70) | -0.227 (active) | -0.611 (active) | -0.003 | -0.031 | 0.03 | 0.034 | 0.009 | 0.018 | -0.007 | -0.077
ILKAP (UniProt Q9H0C8) | -0.135 | -0.343 (active) | 0.127 | 0.077 | -0.071 | -0.052 | 0.086 | 0.023 | -0.085 | -0.064
MCUR1 (UniProt Q96AQ8) | 0.022 | 0.137 | 0.006 | 0.009 | -0.027 | -0.041 | -0.038 | 0.025 | -0.042 | -0.115
L2HGDH (UniProt Q9H9P8) | -0.088 | -0.014 | 0.006 | -0.02 | -0.023 | -0.067 | -0.027 | 0.031 | -0.11 | -0.325 (active)
MAPKAPK2 (UniProt P49137) | -0.058 | -0.059 | 0.026 | 0.049 | 0.022 | -0.002 | 0.032 | 0.023 | -0.007 | -0.018
KPNA4 (UniProt O00629) | -0.008 | -0.251 | 0.033 | -0.008 | 0.038 | 0.029 | 0 | 0.01 | -0.066 | -0.052
MEAK7 (UniProt Q6P9B6) | -0.084 | -0.473 (active) | 0.039 | 0.067 | -0.025 | -0.03 | -0.046 | 0.103 | -0.033 | -0.097
MAP2K7 isoform 4 (UniProt O14733) | -0.026 | -0.005 | 0.022 | 0.07 | 0.017 | -0.086 | -0.017 | 0.033 | -0.065 | -0.15
KCT2 (UniProt Q8NC54) | -0.312 | -0.076 | -0.006 | -0.063 | 0.089 | -0.03 | 0.064 | 0.009 | -0.051 | -0.037
MCL1 (UniProt Q07820) | -0.03 | -0.038 | -0.033 | 0.308 | 0.213 | -0.032 | 0.052 | 0.019 | -0.035 | -0.209
KIF2C (UniProt Q99661) | -0.037 | -0.357 (active) | 0.084 | 0.019 | -0.042 | -0.063 | 0.09 | 0.057 | 0.003 | -0.06
